Data from publication PMC12136788.
The full ranking holds about 24,000 sequences; the median of “enrichment r” is about 0.99, and the highest 2% start at about 3.7. What follows is part of a selection rich in the highest values, with near analogues and random picks from the rest.

T1: UNK ZnF1-3 (human, UniProt Q9C0B0 31-174)
T1 sequence: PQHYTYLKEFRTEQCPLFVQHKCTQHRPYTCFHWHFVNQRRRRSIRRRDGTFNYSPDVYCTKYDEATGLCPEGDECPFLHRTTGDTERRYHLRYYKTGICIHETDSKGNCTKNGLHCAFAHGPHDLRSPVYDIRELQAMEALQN

B1: chr5:145543945:145543946:-_ENSG00000133706_ENST00000545646|hu_hu|hu_hu_hu_mus_True|18_98 (ssRNA)
RNA: GGGAGUUCUACAGUCCGACGAUCCUGAACGGCCAGUGGCGGGAAAUAAUCAAGCCAGUGCUCUGCUUCAGAAAACUUCACUAUGUCGUCAUCAGAGAGCCCAAGGGAUUUCAUAAUGCCCCACUGGUACUUAGAAGAUCCUGCCAACAGAGGAUUGAGCAUCA
B2: 74491169_74493004_2024_3pUTR_ENSMUSG00000020745_ENSMUST00000021091|mouse|control|control (ssRNA)
RNA: GGGAGUUCUACAGUCCGACGAUCAUCAACGGCACUCCCACACCUUUACUGUUUGAUCUACACUGCCAGUAACCACAUAGGGUGCCGUCUUAUGGAAAUCCAAGGAGGUAACAAAGUGUUCAUGCGCAUUGAGGGUCUUCAUGCCAACAGAGGAUUGAGCAUCA
B3: chr10:36858571:36858572:-_ENSMUSG00000069662_ENSMUST00000092584|mus_hu|FALSE|FALSE (ssRNA)
RNA: GGGAGUUCUACAGUCCGACGAUCAUAAAAAAAUUUUAGUCGAAGAGAUCAAAAAGCAGCAGCACAGGAGGGAGGGAAAAAGGGUGGAAAAGUCGAGCACAAAAAAAGGAGCCCAAGUGUAGUUCGAAAAAAAAAGAAGUAAUACAACAGAGGAUUGAGCAUCA
B4: 72182037_72182157_980_3pUTR_ENSG00000148730_ENST00000373218|human|control|control (ssRNA)
RNA: GGGAGUUCUACAGUCCGACGAUCCCAGAGGAAAGAAAGGAAGUGGACCUCAAAACAGUGUCACAGGGUAACGCUACCAGAGUUGCACAAGCUGUGCUCUGUCCCGAGGGACGAAUACCUCAAGGUAAAAGGGAAAGCAGCUCUCAACAGAGGAUUGAGCAUCA
B5: chr10:36858571:36858572:-_ENSMUSG00000069662_ENSMUST00000092584|mus_mus|FALSE|FALSE (ssRNA)
RNA: GGGAGUUCUACAGUCCGACGAUCAUAAAAAAUUUUUAGUCGAAGAGAUCAAAAAAGCAGCAGCGCAGGAAGGAGGGAAAAAGGUGGAAAAGUCGAGCACAAAAAAGGAGCCCAAGUGUAGUUUUUUUAAAAAAAGAAGUAAUACAACAGAGGAUUGAGCAUCA
B6: chr5:134790399:134790400:-_ENSMUSG00000060261_ENSMUST00000173341|mus_hu|FALSE|FALSE (ssRNA)
RNA: GGGAGUUCUACAGUCCGACGAUCGGGAGGCGAGAGGGGGCGAGGGGCCCGUGCGUGUCGGUCGCGCUCCUGUCACCGCCGCAUGGCCGCCCCGCAGGCAGGGCCUCGCUCAGCGCCUUGAUCCGAUCACUGGGGGACAGAGGCCAACAGAGGAUUGAGCAUCA
B7: chr22:19452774:19452775:-_ENSG00000070010_ENST00000399523|hu_hu|hu_hu_hu_mus_False|28_58 (ssRNA)
RNA: GGGAGUUCUACAGUCCGACGAUCCUUCUCAUUGUAGUUGAUAGCAAUCACAUCUCCAGUCGUCAGACAGGCGAAGUUCCUAAGUGCAUUUUCUAAUACCGCUUUAGGGUUGGUGAUAUCCAGGAAGUCUGGGCUCUGAGGCUGCAACAGAGGAUUGAGCAUCA
B8: chr14:59855892:59855893:+_ENSMUSG00000035469_ENSMUST00000043227|mus_mus|motif|central (ssRNA)
RNA: GGGAGUUCUACAGUCCGACGAUCGCUUCCAUUAUUAUAUCAGAAGAAAACAUUAAUUUCAAUAAUAGUUUCUUGCUUUCGGUGAUUAUAACCAAAACCAAGUAGAAAAAUAAAAAGAUUGCAUUUAAAAAAAAUUUGCAAACCCAACAGAGGAUUGAGCAUCA
B9: chr2:42509997:42509998:+_ENSG00000143924_ENST00000318522|hu_hu|FALSE|FALSE (ssRNA)
RNA: GGGAGUUCUACAGUCCGACGAUCUCGCUGAGUUCUCUCCUCAUAAUUAAAUAGUACUACUACUGAUGCAAUGAAAUAAACUAUUUUCCCGGUCGGAAGAAGGUAAACAUUAGCUCUACAGUCCUUUCCUCGAUAACCAUAUGCCAACAGAGGAUUGAGCAUCA
B10: chr3:119456006:119456007:-_ENSMUSG00000028134_ENSMUST00000029780|mus_hu|FALSE|FALSE (ssRNA)
RNA: GGGAGUUCUACAGUCCGACGAUCAAUAUGAAGUACACGAGAAGGAGCACCAUCCAUUUUAUCUUCUCCUUUAAAUUUUUUACUAUCAUUACCAUUGGCUGUAACUACCAUGCUGCUCAUAUUAGAGUUCGGACUACUGAGAACCAACAGAGGAUUGAGCAUCA
B11: chr14:59855892:59855893:+_ENSMUSG00000035469_ENSMUST00000043227|mus_hu|motif|central (ssRNA)
RNA: GGGAGUUCUACAGUCCGACGAUCUUCCAUUAUUACAUUAGAUGAAAAAAUCAAUUCAAAUAAGAGUUGUCAUAUCCUGCGGUGAUUAACAAAAAAACAAGUAGAAAAAUAAGAGAGUGUAUUUAAAAAAAAUAAUCAAAUGCUCAACAGAGGAUUGAGCAUCA
B12: 55555555_55559808_3342_CDS_ENSG00000115355_ENST00000336838|human|control|control (ssRNA)
RNA: GGGAGUUCUACAGUCCGACGAUCCAAAAGUUUAUACCUGUCAUCAGUACUUUGUUCAUCAUGUAAGAGUCGCUCCUUAUUUAACCCUAUCUUCUCAAGCUCAUGAGUUAAUUUUUCGAGAUCAUUGUUCAUCUGUUGGGUCUUCAACAGAGGAUUGAGCAUCA
B13: chr8:72542918:72542919:-_ENSMUSG00000031858_ENSMUST00000050561|mus_mus|FALSE|FALSE (ssRNA)
RNA: GGGAGUUCUACAGUCCGACGAUCAGCUAUCAAGCCAAGAGGAGCUGAGCUGGUCCCAUAACUGUCCUCCAUGGGAAAGCUAAAUAGCUGCCAGGAAGGAACCCUCUCAUUCAGGUCCAAUGGGACUUCUGCCUGAUGCUUAGGCAACAGAGGAUUGAGCAUCA

Each binder was assayed against T1, UNK ZnF1-3 (assay: nsRBNS (natural sequence RNA bind-n-seq); RBNS binding buffer (assumed for nsRBNS): 25 mM Tris pH 7.5, 150 mM KCl, 3 mM MgCl2, 0.01% Triton X-100, 500 ug/ml BSA, 20 U/ml SUPERase-In, 4 C; UNK is unkempt and MSI1 is Musashi-1; names of the RNAs are library labels; protein concentration not given here; high values mean tight binding).
Binder B1 has a binding signal of 0.932 enrichment R. B2 gave a binding signal of 0.744 enrichment R. With B3 the binding signal was 4.29 enrichment R. In the case of B4, the binding signal is reported as 0.893 enrichment R. Work on B5 yielded a binding signal of 11.7 enrichment R. With B6 the binding signal was 0.997 enrichment R. For B7, the binding signal was 0.837 enrichment R. B8 was tested, and the binding signal was 4 enrichment R. B9 was tested, and the binding signal was 0.867 enrichment R. Work on B10 yielded a binding signal of 4.17 enrichment R. For B11, the binding signal was 6.68 enrichment R. B12 gave a binding signal of 0.637 enrichment R. For B13, the binding signal was 1.1 enrichment R.
